# Measured values published in PubChem BioAssay.
# Results filed as inconclusive are left out. Calls of active or inactive are those of the source. Unless noted, cut-off not given; nearly all actives show AC50 up to about 30 µM.
# Legend:
# [1] = growth inhibition of DIPG glioma cells, dose response, cell-based, SU-DIPG-XVII, MIPE5.0, CellTiter-Glo, qHTS (AID 1347060; cut-off not given, nearly all actives have AC50 up to about 26 µM;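 further: cells exposed to compound for 48 hours before viability readout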); details: SU-DIPG-XVII viability, CellTiter-Glo ATP luminescence
# [2] = viability loss in pontine glioma line – cell-based, SU-DIPG-XXV, MIPE5.0, CellTiter-Glo, qHTS, dose response (AID 1347065; cut-off not given, nearly all actives have AC50 up to about 26 µM;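 further: cells exposed to compound for 48 hours before ATP readout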); details: CellTiter-Glo ATP luminescence
# [3] = JHH-DIPG-1 glioma cell viability, MIPE5.0 library, CellTiter-Glo luminescence, qHTS (AID 1347067; cut-off not given, nearly all actives have AC50 up to about 26 µM;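 further: cells exposed to compound for 48 hours before readout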); details: JHH-DIPG-1 glioma viability, CellTiter-Glo ATP luminescence
# [4] = SU-DIPG-XXV glioma cell viability, MIPE5.0 library, qHTS (AID 1347068; cut-off not given, nearly all actives have IC50 up to about 30 µM)
# [5] = growth inhibition of DIPG glioma cells, dose response, cell-based, SU-DIPG-XIII, MIPE4.0, CellTiter-Glo, qHTS (AID 1347061; cut-off not given, nearly all actives have AC50 up to about 37 µM;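 further: cells exposed to compound for 48 hours before readout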); details: SU-DIPG-XIII viability, CellTiter-Glo ATP luminescence
# [6] = growth inhibition of DIPG glioma cells, dose response, cell-based, JHH-DIPG-1, MIPE4.0, CellTiter-Glo, qHTS (AID 1347062; cut-off not given, nearly all actives have AC50 up to about 27 µM;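 on AC50: cells exposed to compound for two days before readout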); details: JHH-DIPG-1 viability, CellTiter-Glo ATP luminescence
# [7] = growth inhibition of DIPG glioma cells, dose response, cell-based, SU-DIPG-XIII, MIPE5.0, CellTiter-Glo, qHTS (AID 1347064; cut-off not given, nearly all actives have AC50 up to about 23 µM;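 on AC50: cells exposed to compound for 48 hours before the viability read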); details: SU-DIPG-XIII viability, CellTiter-Glo ATP luminescence
# [8] = SU-DIPG-VI glioma cell viability, MIPE4.0 library, CellTiter-Glo luminescence, qHTS (AID 1347066); details: CellTiter-Glo ATP luminescence;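 further: cells exposed to compound for 48 hours before readout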
# [9] = growth inhibition of DIPG glioma cells, dose response, cell-based, SU-DIPG-IV, MIPE4.0, CellTiter-Glo, qHTS (AID 1347063); details: SU-DIPG-IV viability, CellTiter-Glo ATP luminescence;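 further: compound exposure lasted 48 hours before the viability readout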
# [10] = sensitizers of A549 cells to miR-34 induction, primary screen, imaging, A549 dox-inducible miR-34, nuclei and caspase counts (AID 1347080;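 active means compounds whose cell count with miR-34 switched on is under 0.7 times the count with it off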); details: A549 miR-34 inducible, Hoechst nuclei count, 48 h
# [11] = survival rescue of mitochondrial mutant cells in low glucose, primary screen, MELAS cybrids, Rieske KO mouse fibroblasts, CellTiter-Glo (AID 1508586;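 active means mean z-score across replicates of 1.96 or higher in either the MELAS or the Rieske mutant cell line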;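 further: z relative to plate mean and SD of compound and empty wells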)
# [12] = viability rescue of complex I mutant cybrids, primary screen, cell-based, galactose medium, ATP luminescence (AID 1645843;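 active means z-score of at least 1.8 in each of two replicates, scored against plate mean and spread of sample wells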;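 further: positive z means more ATP and so rescue of galactose-driven cybrid death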); details: complex I mutant cybrid cells, 72 h, stronger effect = higher value
# [13] = measured here: relative caspase fold change +Dox/-Dox
# [14] = measured here: total cells with miR-34 induction, stronger effect = lower value
# [15] = measured here: total cells without miR-34 induction
# [16] = MELAS cybrid survival, CellTiter-Glo 48 h, stronger effect = higher value
# [17] = Rieske KO mouse fibroblast survival, CellTiter-Glo 72 h
# [18] = stronger effect = lower value, cell number ratio, induced over uninduced
smiles,measurement,setting,value
COc1cc2c(cc1F)C(c1ccccc1Cl)=Nc1c(n[nH]c1C)N2,AC50,[1],5.25 µM (active)
same,AC50,[2],13.2 µM (active)
same,AC50,[3],14.8 µM (active)
same,outcome,[4],inactive
CCOC(=O)c1c(/C(C#N)=C\N)c2ccc(Cl)c(Cl)c2n1C,outcome,[5],inactive
same,outcome,[6],inactive
same,outcome,[7],inactive
same,outcome,[8],inactive
same,outcome,[3],inactive
same,outcome,[4],inactive
CC(C)N(CCNC(=O)CN1CCCC1=O)C(C)C,outcome,[5],inactive
same,outcome,[6],inactive
same,outcome,[9],inactive
same,outcome,[8],inactive
same,fold change,[10]; stronger effect = lower value,0.88 (inactive)
same,fold change,[10]; [13],0.862
same,cell count,[10]; [14],9340
same,cell count,[10]; [15],10600
same,z-score,[11]; [16],-0.352 (inactive)
same,z-score,[11]; [17],0.7
Cc1sc2c(c1C)C(c1ccc(Cl)cc1)=N[C@@H](CC(=O)OC(C)(C)C)c1nnc(C)n1-2,AC50,[5],18.7 µM (active)
same,AC50,[2],2.63 µM (active)
same,AC50,[3],16.6 µM (active)
CCNC(=O)C[C@@H]1N=C(c2ccc(Cl)cc2)c2cc(OC)ccc2-n2c(C)nnc21,AC50,[6],7.43 µM (active)
same,outcome,[8],inactive
same,outcome,[3],inactive
same,outcome,[4],inactive
COc1ccc2c(c1)[C@]13CCCCC1C(C2)N(C)CC3 (some centres not stated),outcome,[6],inactive
same,outcome,[9],inactive
same,outcome,[8],inactive
same,fold change,[10]; stronger effect = lower value,0.884 (inactive)
same,fold change,[10]; [13],1.91
same,cell count,[10]; [14],7550
same,cell count,[10]; [15],8540
same,z-score,[12],0.055 (inactive)
O=C(NCC1CCOCC1)c1cnc(Nc2ccc(Cl)cc2Cl)nc1C(F)(F)F,outcome,[5],inactive
same,AC50,[6],18.7 µM (active)
same,AC50,[9],10.5 µM (active)
same,outcome,[7],inactive
same,outcome,[2],inactive
same,outcome,[8],inactive
same,outcome,[3],inactive
same,outcome,[4],inactive
same,fold change,[10]; [18],0.931 (inactive)
same,fold change,[10]; [13],1.15
same,cell count,[10]; [14],8190
same,cell count,[10]; [15],8790
same,z-score,[11]; [16],-0.266 (inactive)
same,z-score,[11]; [17],-0.797
C[C@]12CC[C@H]3[C@@H](CCC4=CC(=O)CC[C@@H]43)[C@@H]1CC[C@@H]2OC(=O)CCc1ccccc1,outcome,[5],inactive
same,outcome,[6],inactive
same,outcome,[9],inactive
same,outcome,[8],inactive
same,outcome,[4],inactive
C=C[C@H]1CN2CCC1C[C@H]2[C@H](O)c1ccnc2ccccc12 (some centres not stated),AC50,[6],20.9 µM (active)
same,outcome,[8],inactive
CC(C)N[C@@H]1CCn2c(=O)[nH]c3cccc(c32)[C@H]1O,AC50,[5],7.43 µM (active)
same,AC50,[6],14.8 µM (active)
same,AC50,[9],0.743 µM (active)
same,AC50,[8],23.5 µM (active)
C[C@](O)(COc1ccc(C#N)cc1)C(=O)Nc1ccc(C#N)c(C(F)(F)F)c1,outcome,[6],inactive
same,outcome,[9],inactive
same,outcome,[7],inactive
same,outcome,[2],inactive
same,outcome,[8],inactive
same,outcome,[4],inactive
same,fold change,[10]; stronger effect = lower value,0.889 (inactive)
same,fold change,[10]; [13],1.23
same,cell count,[10]; [14],6840
same,cell count,[10]; [15],7700
same,z-score,[11]; [16],-0.434 (inactive)
same,z-score,[11]; [17],0.535
O=C(N[C@@H](COc1ccc2[nH]c(=O)[nH]c2c1)c1ccccc1)c1cccn(Cc2ccc(F)c(F)c2)c1=O,outcome,[5],inactive
same,outcome,[7],inactive
same,AC50,[2],18.6 µM (active)
same,AC50,[3],16.6 µM (active)
same,outcome,[4],inactive
COC1(CS(=O)c2ccccc2)CCN(CCc2c[nH]c3ccc(F)cc23)CC1 (configuration not stated),outcome,[5],inactive
same,outcome,[6],inactive
same,outcome,[9],inactive
same,outcome,[7],inactive
same,outcome,[8],inactive
same,outcome,[3],inactive
same,outcome,[4],inactive
CC(C)(C)[C@]1(O)C[C@@H]2OC(=O)C[C@@]23C(=O)O[C@@H]2OC(=O)[C@H](O)C213 (some centres not stated),outcome,[5],inactive
same,outcome,[6],inactive
same,outcome,[9],inactive
same,outcome,[8],inactive
COC[C@H]1OC(=O)c2coc3c2[C@@]1(C)C1=C(C3=O)[C@@H]2CC[C@H](O)[C@@]2(C)C[C@H]1OC(C)=O,AC50,[5],16.6 µM (active)
same,AC50,[9],1.18 µM (active)
same,AC50,[7],9.34 µM (active)
same,AC50,[2],1.66 µM (active)
same,AC50,[8],14.8 µM (active)
same,AC50,[3],5.9 µM (active)
same,outcome,[4],inactive
C[C@@]12OC(=O)[C@]1([C@@H](O)[C@@H]1C=CCCC1)NC(=O)[C@@H]2CCCl,AC50,[5],0.59 µM (active)
same,AC50,[6],0.0418 µM (active)
same,AC50,[9],0.00935 µM (active)
same,AC50,[7],0.0148 µM (active)
same,AC50,[2],0.0186 µM (active)
same,AC50,[8],0.0235 µM (active)
same,AC50,[3],0.0295 µM (active)
c1cc2c(cc1[C@H]1OC[C@H]3[C@@H]1CO[C@@H]3c1ccc3c(c1)OCO3)OCO2,outcome,[6],inactive
same,outcome,[8],inactive
C[C@H]1[C@@H](CC(C[C@H]2O[C@@H]3O[C@]4(C)CC[C@H]5[C@H](C)CC[C@@H]([C@H]2C)[C@@]35OO4)CS(=O)(=O)c2ccc(COC(=O)N(C)C)cc2)O[C@@H]2O[C@]3(C)CC[C@H]4[C@H](C)CC[C@@H]1[C@@]24OO3 (some centres not stated),AC50,[9],0.209 µM (active)
CCN(CC)C(=O)c1ccc(C2=CC3(CCNCC3)Oc3cccc(O)c32)cc1,outcome,[5],inactive
same,outcome,[9],inactive
same,outcome,[7],inactive
same,outcome,[8],inactive
same,outcome,[3],inactive
same,fold change,[10]; [18],0.925 (inactive)
same,fold change,[10]; [13],0.955
same,cell count,[10]; [14],8090
same,cell count,[10]; [15],8740
same,z-score,[11]; [16],-0.509 (inactive)
same,z-score,[11]; [17],0.582
CN1CCN(c2ccc([N+](=O)[O-])c3no[n+]([O-])c23)CC1,AC50,[6],23.5 µM (active)
same,AC50,[9],16.6 µM (active)
same,AC50,[7],16.6 µM (active)
same,AC50,[2],18.6 µM (active)
same,AC50,[3],23.5 µM (active)
same,outcome,[4],inactive
